Measurements as given in PubChem BioAssay AID1851 (National Center for Advancing Translational Sciences (NCATS), 2009).
Screen size: about 16,000 compounds; about 4,000 (25%) were called active. About 26% were inconclusive and are not listed. Calls follow the shape of the dose curve; as a rule, active = well fitted curve in the direction sought with a large enough effect; inconclusive = small, poorly fitted or top-dose-only effect, or effect the other way; inactive = no such curve, though single readings can be large or run the other way. These entries were drawn from the full list.

The compounds below were run against Cytochrome P450 2C9 (Homo sapiens) (UniProt P11712) (assay: Cytochrome panel assay with activity outcomes). Details: recombinant CYP, pro-luciferin dealkylation, luminescence, p450-cyp2c9; series mostly up to 57.1 µM; activity, negative = inhibition: at the top concentration.
Cytochrome P450 2C9 (Homo sapiens), sequence (P11712 whole entry, looked up): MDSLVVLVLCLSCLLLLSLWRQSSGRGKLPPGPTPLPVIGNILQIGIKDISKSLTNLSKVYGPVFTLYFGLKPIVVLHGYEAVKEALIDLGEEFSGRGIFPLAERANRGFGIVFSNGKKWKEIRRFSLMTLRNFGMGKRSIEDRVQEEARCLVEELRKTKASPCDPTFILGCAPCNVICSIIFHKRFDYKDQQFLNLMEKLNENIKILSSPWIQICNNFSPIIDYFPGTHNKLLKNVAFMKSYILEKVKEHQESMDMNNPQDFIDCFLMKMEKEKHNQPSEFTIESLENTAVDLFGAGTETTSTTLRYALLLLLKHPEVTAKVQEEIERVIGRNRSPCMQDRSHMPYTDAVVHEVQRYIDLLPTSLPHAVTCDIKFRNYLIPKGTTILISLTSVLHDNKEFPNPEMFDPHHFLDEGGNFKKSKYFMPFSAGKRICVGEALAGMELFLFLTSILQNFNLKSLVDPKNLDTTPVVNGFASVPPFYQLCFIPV
% is scaled to controls: 0 for no effect and ±100 for the full control effect.

| Compound | AC50 | activity, negative = inhibition |
| --- | --- | --- |
| O=C(O)CCC(=O)N1CCC[C@H]1C(=O)O | – | 21.5% (inactive) |
| CC(C)(C)c1ccc(OCC(=O)NNC(=O)Cc2cccs2)cc1 | – | 28.7% (inactive) |
| CC(C)(C)C(=O)NC(=S)NCCc1ccccc1 | 11.2 µM (active) | – |
| CC(=O)[C@H]1CC[C@H]2[C@@H]3C=CC4=CC(=O)CC[C@@]4(C)[C@H]3CC[C@]12C | – | -25% [at 25.6 µM] (inactive) |
| CCOC(=O)/C(=C/Nc1ccccc1)[N+](=O)[O-] | – | -19.7% (inactive) |
| N[C@H](CCCP(=O)(O)O)C(=O)O | – | -10.4% (inactive) |
| O=C(O)CNc1ccc(C(=O)O)cc1 | – | 3.72% [at 11.4 µM] (inactive) |
| Cc1ccc(S(=O)(=O)N(CC(=O)NCCC2=CCCCC2)Cc2ccccc2F)cc1 | 7.08 µM (active) | – |
| O=C1C2Sc3[nH]c(=O)sc3C(c3ccccc3)C2C(=O)N1c1ccccc1 (configuration not stated) | 12.6 µM (active) | – |
| CCCn1nnnc1NC(=O)COc1ccc(Cl)cc1C | 10 µM (active) | – |
| N[C@@H](Cc1c[nH]c2ccccc12)C(=O)O | – | 9.92% (inactive) |
| O=C1NCCc2c1[nH]c1ccccc21 | – | -6.41% (inactive) |
| Cc1nn(Cc2ccc([N+](=O)[O-])cc2)c(=O)n1-c1cccc(F)c1 | – | -24.2% (inactive) |
| Clc1ccccc1OCCCCN1CCCC1 | – | -9.04% (inactive) |
| Cc1ncc(CSC(=N)N)n1Cc1ccccc1 | – | -16.1% [at 11.4 µM] (inactive) |
| COC(=O)[C@](C)(N)Cc1ccc(O)cc1 | – | 20% (inactive) |
| Cc1cc(N2CCN(C)CC2)nc2ccc(NC(=O)CCC(=O)NCc3ccco3)cc12 | – | 14.6% (inactive) |
| Cc1cccc(CN2CCN([C@@H](c3ccccc3)c3ccc(Cl)cc3)CC2)c1 | – | -14.8% [at 25.6 µM] (inactive) |
| CCOC(=O)N1CCN(S(=O)(=O)Cc2ccccc2)CC1 | – | -29.3% (inactive) |
| Cc1sc(NC(=O)/C=C/c2ccc(C(C)C)cc2)c(C#N)c1C | inactive | – |
| COC(=O)N1CCC2(CC1)CN(C(=O)Nc1ccc(OC)cc1)C2 | – | -26.8% (inactive) |

| Compound | AC50 | activity, negative = inhibition |
| --- | --- | --- |
| CN(C)c1ccnc(Oc2ccc(Cl)cc2)c1C#N | 20 µM (active) | – |
| CN1CCN(c2ncncc2-c2cccnc2)CC1 | – | -10.3% [at 2.29 µM] (inactive) |
| CN(C)c1nc(-c2cccc(NS(C)(=O)=O)c2)nc2ccccc12 | – | 15.7% [at 2.29 µM] (inactive) |
| O=C(CNC1CCCCCC1)Nc1ccccc1N1CCCCC1 | 28.2 µM (active) | – |
| CCOC(=O)C(NC(C)=O)C(OC(C)=O)c1cccc(N(CCO)CCO)c1 (configuration not stated) | – | -15.8% (inactive) |
| C[N+](C)(C)c1nc(N)nc2c1ncn2[C@H]1O[C@@H](CO)[C@@H](O)[C@H]1O | – | 12.2% [at 11.4 µM] (inactive) |
| CCOC(=O)CCc1c(C)nc2ncnn2c1C | inactive | – |
| Cc1cccc(-c2c3c(=O)n(C)c(=O)n(C)c3cn2C2CCCCC2)c1 | 10 µM (active) | – |
| COc1ccc(NC2=NC(=S)N(c3ccc(C)cc3)C23CCCCC3)cc1 | – | 20.2% (inactive) |
| Cc1cccc(N2CCN(c3ccc(NC(=O)/C=C(/C(=O)O)c4ccccc4)cc3)CC2)c1 | – | -27% (inactive) |
| CCOC(=O)C1(S(=O)(=O)c2ccc(Cl)cc2)CCN(Cc2ccc(Cl)cc2)CC1 | 3.55 µM (active) | – |
| CN(c1ccc(C(=O)NC2CC3CCC2C3)cc1)S(C)(=O)=O (configuration not stated) | – | 15.8% (inactive) |
| COc1ccccc1CNc1nc(-c2ccccc2CN(C)C)nc2ccccc12 | – | 5.51% [at 2.29 µM] (inactive) |
| COCCNC(=O)C(c1ccc(C)o1)N(CC1CCCO1)C(=O)Cn1nnc2ccccc21 (configuration not stated) | inactive | – |
| O=S(=O)(c1ccc(F)cc1)N1CCCC(CO)C1 (configuration not stated) | – | -17.2% (inactive) |
| CCC(Sc1nc(=O)cc(N)n1CCc1ccccc1)C(=O)Nc1ccccc1C#N (configuration not stated) | 2.51 µM (active) | – |
| CCOc1ccc(NC(=S)N(Cc2ccc(Cl)cc2)Cc2ccco2)cc1 | 10 µM (active) | – |
| COc1ccc2[nH]c(=O)c(CN(CCO)C(=O)c3cccs3)cc2c1 | – | -14.4% (inactive) |
| CN(C)Cc1cc(Cl)c(O)c(CN(C)C)c1 | – | -9.61% [at 11.4 µM] (inactive) |
| COc1ccc(O)c(/C=N/NC(=O)c2ccc(OCc3cccc(Br)c3)cc2)c1 | – | -22.4% (inactive) |
| CN(C)S(=O)(=O)c1ccc(NC(=O)COC(=O)c2ccccn2)cc1 | 10 µM (active) | – |

| Compound | AC50 | activity, negative = inhibition |
| --- | --- | --- |
| COc1ccc(NC(=O)N2CCCC3(CCN(C(=O)c4cnccn4)CC3)C2)cc1 | – | 1.74% (inactive) |
| CCCNC(=O)OC[C@@H]1O[C@H](CCO/N=C(\C)CCN2CCc3nc(-c4ccccc4)c(-c4ccccc4)cc3C2)C=C[C@@H]1Oc1ccc(OC)cc1 | 2 µM (active) | – |
| Cn1c(C[C@@H](O)c2nc3ccccc3n2C)nc2ccccc21 | – | 5.4% [at 11.4 µM] (inactive) |
| CC1=CC(=O)CC(C)(C)[C@]1(O)/C=C\C(C)=C\C(=O)O | – | 9.93% [at 11.4 µM] (inactive) |
| CNNCc1ccc(C(=O)NC(C)C)cc1 | inactive | – |
| CN(C)c1ncc2nc(CCc3ccccc3)c(=O)n(CCc3ccccc3)c2n1 | 12.6 µM (active) | – |
| COc1cccc(NC(=O)CSc2nc3ccccc3cc2Cc2ccccc2)c1 | 6.31 µM (active) | – |
| CC(=O)/C=C/c1ccc2ccccc2n1 | – | -7.35% (inactive) |
| O=C(O)c1ccccc1N/N=C\c1ccnc2ccccc12 | – | -98.6% (inactive) |
| CCC(CC)C(=O)Nc1c2c(nn1-c1ccc(OC)cc1)CS(=O)(=O)C2 | 7.94 µM (active) | – |
| CCc1ccccc1N1C(=O)c2cccc3c(N4CCOCC4)c([N+](=O)[O-])cc(c23)C1=O | 15.8 µM (active) | – |
| COc1ccc(C(=O)N2CCC[C@@]3(CCN(C(=O)Nc4ccccc4)C3)C2)cc1 | – | -9.88% (inactive) |
| CC(C(=O)NC1CCCC1)N(C(=O)c1ccc(-c2ccccc2)[nH]1)c1ccccc1F (configuration not stated) | 5.01 µM (active) | – |
| CCN(CC)CCCNC(=O)CC1Sc2ccccc2NC1=O (configuration not stated) | – | -23.3% (inactive) |
| N#Cc1cccc(-c2ccc3ncnc(NC4CCNCC4)c3c2)c1 | – | 10.5% [at 2.29 µM] (inactive) |
| COc1ccc2c(c1)c(=O)oc1c(C)c(OCC(=O)N3CCc4ccccc4C3)ccc12 | 1 µM (active) | – |
| CN(C)Cc1ccccc1-c1nccc(Nc2ccc(F)cc2)n1 | – | 6.01% [at 2.29 µM] (inactive) |
| O=C(CCc1ccccc1)NNC(=O)c1ccco1 | – | -10.8% (inactive) |
| Cc1ccc(SCCNC(=O)c2ccc(C)c(S(=O)(=O)Nc3ccccc3C)c2)cc1 | 4.47 µM (active) | – |
| COC(=O)C1=C(C)NC2=C(C(=O)CCC2)C1c1cn(Cc2ccc(Cl)cc2Cl)nc1-c1ccccc1 (configuration not stated) | 1 µM (active) | – |
